# Shown are actives, neighbours in structure and some others; about 2.4% of the full set was active somewhere.
# NOD2 RIPK2 PPI: NOD2-RIPK2 protein interaction inhibition; O43353; CHO BLA complementation NOD2-RIPK2, CCF4 ratio; inhibition, % at 4.98 µM; hit rate 0.38% among 360,000; in the data active = inhibition above about 21%;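 also: 0% = vehicle only and 100% = reference blocker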
# TLR9-MyD88 block: blocks human TLR9 binding to MyD88; CHO BLA complementation TLR9-MyD88, CCF4 FRET ratio; inhibition, % at 4.98 µM; hit rate 0.21% among 340,000;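 active = inhibition above the mean over all tested compounds plus 3 SD, cut at about 21% in these data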;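 also: 0% = DMSO only wells and 100% = clavulanate BLA inhibitor control wells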
# Target sequence (Q99836 whole entry, looked up): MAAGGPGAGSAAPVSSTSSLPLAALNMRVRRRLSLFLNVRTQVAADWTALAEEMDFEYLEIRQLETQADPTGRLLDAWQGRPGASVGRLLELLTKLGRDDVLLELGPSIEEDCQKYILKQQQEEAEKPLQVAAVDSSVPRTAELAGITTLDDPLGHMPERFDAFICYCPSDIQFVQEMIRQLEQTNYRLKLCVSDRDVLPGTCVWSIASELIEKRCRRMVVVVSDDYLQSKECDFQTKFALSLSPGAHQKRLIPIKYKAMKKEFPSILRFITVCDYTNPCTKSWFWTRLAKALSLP
# Target sequence (Q9NR96 whole entry, looked up): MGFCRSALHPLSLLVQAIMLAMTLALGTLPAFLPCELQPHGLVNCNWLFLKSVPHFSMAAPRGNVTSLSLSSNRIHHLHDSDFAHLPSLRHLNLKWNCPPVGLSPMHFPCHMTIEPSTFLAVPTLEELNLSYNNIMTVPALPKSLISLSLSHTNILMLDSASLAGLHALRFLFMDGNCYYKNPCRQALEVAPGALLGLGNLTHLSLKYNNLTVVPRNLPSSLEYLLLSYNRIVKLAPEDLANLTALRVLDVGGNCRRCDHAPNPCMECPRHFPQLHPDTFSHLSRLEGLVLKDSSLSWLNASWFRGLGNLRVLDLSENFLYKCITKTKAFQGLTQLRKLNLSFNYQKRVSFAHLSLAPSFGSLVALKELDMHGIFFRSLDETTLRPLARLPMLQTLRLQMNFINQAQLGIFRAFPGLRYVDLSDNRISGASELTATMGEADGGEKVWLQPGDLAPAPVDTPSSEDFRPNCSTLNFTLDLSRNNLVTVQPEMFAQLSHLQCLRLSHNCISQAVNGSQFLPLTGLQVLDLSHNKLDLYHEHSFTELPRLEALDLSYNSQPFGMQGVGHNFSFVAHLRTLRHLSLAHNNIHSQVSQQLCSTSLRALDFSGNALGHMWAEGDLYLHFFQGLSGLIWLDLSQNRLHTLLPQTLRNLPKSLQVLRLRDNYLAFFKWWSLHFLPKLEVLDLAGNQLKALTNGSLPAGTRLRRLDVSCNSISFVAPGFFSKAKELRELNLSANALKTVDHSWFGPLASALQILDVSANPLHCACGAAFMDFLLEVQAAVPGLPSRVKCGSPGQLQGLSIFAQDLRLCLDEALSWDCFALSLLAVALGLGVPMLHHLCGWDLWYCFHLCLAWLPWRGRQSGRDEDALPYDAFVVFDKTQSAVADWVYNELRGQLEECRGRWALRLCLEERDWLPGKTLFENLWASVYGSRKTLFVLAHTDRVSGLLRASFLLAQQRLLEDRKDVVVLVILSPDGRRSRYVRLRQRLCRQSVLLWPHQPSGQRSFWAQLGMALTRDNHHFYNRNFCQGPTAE
# CRFR2-BP antag: blocks CRF-induced signaling of the CRF-BP/CRF-R2 complex; inhibition, % at 11.8 µM; hit rate 0.59% among 350,000; HEK293 CRF-R2/CRF-BP, CRF-induced calcium fluorescence;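 active = inhibition of the ligand-induced calcium signal above about 50% at the single tested concentration, limit read from the data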
# ABHD5-PLIN5 inh: inhibitors of human ABHD5-perilipin-5 interaction. Q00G26+Q8WTS1. Split G. princeps luciferase complementation, luminescence, 4 h. inhibition, % at 4 µM. hit rate 0.78% among 360,000. AID 602281;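 active = inhibition above the mean inhibition across every tested compound plus 3 SD, cut at about 22% in these data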;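 also: 0% = DMSO only wells and the 100% control is not disclosed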
# HTR2A ag: activates the mouse 5-HT2A serotonin receptor; P35363; CHO-K1 mHTR2A beta-arrestin complementation, luminescence; percent of 30 µM serotonin response; activation, % at 7.6 µM; hit rate 0.66% among 360,000;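 active = activation above a run cutoff, the mean activation of all tested compounds plus 3 SD, cut at about 14% in these data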;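 also: 0% = plate median of compound wells and 100% = 30 µM serotonin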
# TLR4 MyD88 comp: inhibitors of human TLR4-MyD88 binding | O00206+Q99836 | HeLa CL3-4 TLR4/MyD88 BLA complementation, FRET ratio | hit rate 0.18% among 200,000 | AID 861 | inhibition, % at 8.4 µM; in the data active = inhibition above about 25%;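 also: 0% = vehicle and 100% = reference inhibitor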
# OPRM1 ag: counter-screen for mouse HTR2A agonists: human mu opioid receptor agonists; shares compounds with HTR2A ag; U2OS OPRM1 beta-arrestin PathHunter, luminescence; DMSO 0%, DAMGO 9.3 µM 100%; activation, % at 9.3 µM; hit rate 5.3% among 2,300;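 active = mean activation above the mean of DMSO-only wells plus 3 SD, cut at about 0.5% in these data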
# m5-HT2A ag conf: mouse HTR2A agonism confirmed. shares compounds with HTR2A ag. CHO-K1 PathHunter beta-arrestin recruitment, luminescence; DMSO 0%, 30 µM serotonin 100%. activation, % at 7.6 µM. hit rate 19% among 2,300;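 active = mean activation across triplicates above the hit threshold derived in the original primary screen, cut at about 15% in these data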
# Starred values were filed as active, the others as inactive; . = no result shown.
SMILES,NOD2 RIPK2 PPI,TLR9-MyD88 block,CRFR2-BP antag,ABHD5-PLIN5 inh,HTR2A ag,TLR4 MyD88 comp,OPRM1 ag,m5-HT2A ag conf
N#C/C(=C\c1cc([N+](=O)[O-])c(N2CCOCC2)cc1N1CCOCC1)c1nc2ccccc2[nH]1,-2,8,-18,0,-1,-5,.,.
CCOC(=O)[C@]12CCCC=C1N(CCC1=CCCCC1)C(=O)[C@H](CC(=O)NCc1cccc3ccccc13)C2,1,.,.,2,-8,.,.,.
C=C(C)c1cccc(C(C)(C)NC(=O)Nc2ccc(OC)nc2)c1,-6,-3,12,-3,45*,.,0,16*
O=C(N[C@H](CO)c1ccccc1)[C@H]1O[C@@H](n2ccc(=O)[nH]c2=O)[C@H](O)[C@@H]1O,1,.,.,-6,15*,.,-1,0
CN(CCOc1cccc2ccccc12)Cc1ccccc1,-3,-5,-7,-5,15*,.,0,19*
CCN1C(=O)/C(=C/c2cccs2)SC1=Nc1ccc(OC)cc1,-2,-2,-1,-1,-4,0,.,.
Cc1onc(-c2ccccc2)c1C(=O)Nc1ccc(NC(=O)c2c(-c3ccccc3)noc2C)cc1,-7,-8,-25,6,19*,.,0,-4
COc1ccc(-c2ccc(CN3C(C(C)C)C(=O)N(Cc4cn(Cc5ccco5)nn4)CCS3(=O)=O)cc2)cc1 (stereo not given),-18,-6,-8,-6,18*,.,-1,-3
CCOc1ccccc1C(=O)NCC(=O)NNC(=O)c1cccs1,7,-7,3,6,19*,.,-1,-5
Cc1cc2oc(=O)cc(CN3CCN(c4ccc(Cl)c(Cl)c4)CC3)c2cc1Cl,-17,.,.,11,17*,.,0,2
COc1ccc(OC)c(C=Nc2ccccc2-c2nc3ccccc3[nH]2)c1,4,6,2,2,-6,5,.,.
COc1ccc(NC2CCCN(C(=O)Cn3ccc(C)n3)C2)cc1OC (stereo not given),0,-2,-15,-2,15*,.,0,0
COc1ccc(C(NC(=O)c2ccco2)c2ccc(OC)c(OC)c2)cc1 (stereo not given),-4,2,-17,4,3,-1,.,.
CC1CCCCc2nc3c(c(=O)n21)CCCC3 (stereo not given),0,.,.,9,0,.,.,.
CC1CCN(C(=O)COC(=O)c2cc([N+](=O)[O-])ccc2N2CCOCC2)CC1,8,8,6,2,-3,.,.,.
C[C@H]1CN([C@@H](C)CO)S(=O)(=O)c2ccc(Br)cc2O[C@@H]1CN(C)S(=O)(=O)c1ccccc1,4,0,-13,2,-8,.,.,.
CCc1cc2cccc(C)c2nc1SCC(=O)N1CCN(C(=O)c2ccco2)CC1,11,-1,-6,10,-1,7,.,.
CCc1nc2c(OCC3COc4ccccc4O3)cccn2c1N(C)C(=O)c1cccc(OC)c1 (stereo not given),8,.,.,5,0,.,.,.
CCCCN1C(=O)CC2CCOC21C (stereo not given),-5,4,12,-6,21*,.,-1,-3
Cc1ccc2cc(CCNC(=O)C(C)C)c(=O)[nH]c2c1C,-14,-2,-11,2,16*,3,-1,-6
Cc1ccc(C(=O)NCCNC(=O)CN2CCOCC2)cc1,-8,-9,4,-1,15*,-6,-1,-2
Oc1c(/C=N/c2ccccn2)sc2ccccc12,4,-2,-3,-4,15*,.,0,-2
O=C(c1ccccc1)c1c[nH]c(C(=O)NNc2cccc(Cl)n2)c1,-8,4,-5,-3,-5,18,.,.
Cc1[nH]n(C(C)(C)C)c(=O)c1Sc1ccc(Cl)cc1,-10,-7,13,-3,15*,-14,0,18*
CCOc1ccccc1/C=C/C(=O)c1ccc(Cl)cc1,1,-2,12,2,-1,4,.,.
SMILES,NOD2 RIPK2 PPI,TLR9-MyD88 block,CRFR2-BP antag,ABHD5-PLIN5 inh,HTR2A ag,TLR4 MyD88 comp,OPRM1 ag,m5-HT2A ag conf
CCOc1ccc(-n2c(Cc3cc(=O)[nH]c(=O)[nH]3)nnc2SC(C)C(=O)OC)cc1 (stereo not given),0,1,.,0,3,-4,.,.
CCc1nc2c(OCc3ccc(C(F)(F)F)cc3)cccn2c1N(C)C(=O)C1CC1,2,.,.,6,-7,.,.,.
O=C(CCC(=O)N1CCN(c2ccccc2F)CC1)c1ccc(Cl)s1,8,-4,7,10,19*,.,0,-5
COc1ccc(CNC(=O)Cn2ncn3c(cc4ccccc43)c2=O)cc1,3,1,15,2,2,.,.,.
CC(O)CCC(=O)NCCNC(=O)CCC(C)O (stereo not given),-2,1,15,-12,20*,-10,-1,-1
O=C1C=CC(=O)N1c1ccccn1,4,5,8,-1,-3,.,.,.
CCc1nc2ccc(C(=O)N3CCN(S(=O)(=O)CC)CC3)cn2c1N(CC)CCOC,-2,.,.,4,7,.,.,.
COc1cc(/C=C2/S/C(=N/S(=O)(=O)c3ccccc3)NC2=O)c([N+](=O)[O-])cc1OC,-7,-4,29,2,18*,5,-1,-5
Cc1cccc(C(=O)N2CCN(Cc3ccc4c(c3)OCO4)CC2)c1,-8,-5,13,-4,15*,13,0,7
CSc1nc(C)cc(NC(N)=O)n1,-15,-14,-11,7,15*,-4,0,0
O=C1Nc2ccccc2/C1=C/c1ccc([N+](=O)[O-])cc1,-5,-13,-7,19,28*,.,1.0*,-1
CN(Cc1nc(-c2ccccc2)no1)C(=O)c1ccco1,-8,8,2,2,16*,.,0,-1
Cc1cccc(C)c1NC(=O)C1(C)CN(S(C)(=O)=O)CC(=O)N1C1CC1 (stereo not given),-3,.,.,8,-3,.,.,.
CCCS(=O)(=O)N1CCC(C(=O)NCCCN(CC)c2cccc(C)c2)CC1,3,5,-1,-2,-6,1,.,.
COc1ccccc1CN1CCN(C(=O)c2ccco2)CC1,-11,-34,9,13,30*,.,-1,92*
CC(C)(C)OC(=O)Nc1ccccc1-n1nnnc1C(C(=O)c1ccccc1)N1CCN(c2ccccn2)CC1 (stereo not given),2,.,.,0,4,.,.,.

# High-throughput results deposited in PubChem BioAssay by several laboratories.
